PubChem BioAssay AID1463 (National Center for Advancing Translational Sciences (NCATS), 2008)
Where “and” joins values, the source holds several entries; their conditions need not be identical. Equal values may be shown once. Among all 280,000 compounds or so, about 2,600 (0.93%) were called active. About 8% were inconclusive and are not listed. The call rests on the fitted dose curve; in most records, active means well fitted curve in the direction sought with a large enough effect; inconclusive means small, poorly fitted or top-dose-only effect; inactive means flat fitted curve, though single readings scatter. For the sample, actives were picked, then their nearest neighbours and some compounds at random.

Assay: Counterscreen qHTS for Inhibitors of Tau Fibril Formation, Fluorescence Polarization; further: nearly all actives have a fitted effect of over 55% in size
Conditions: tau K18 P301L (four-repeat tau fragment) Alexa594 fluorescence, heparin fibrillization; series mostly up to 57.7 µM; activity change, negative = decrease: at the top concentration
Excerpt: NIH Molecular Libraries Probe Production Network [MLPCN]
NIH Chemical Genomics Center [NCGC]
Assay Provider: Carlo Ballatore, University of Pennsylvania
The microtubule-associated protein tau is an abundant protein in the axons of neurons that stabilizes microtubules. With its ability to modulate microtubule dynamics, tau contributes directly or indirectly, to key structural and regulatory cellular functions. Particularly important is the influence tau exerts on axonal transport, which allows signaling molecules, trophic factors and other essential cellular constituents to travel along the axons. Under pathological conditions, tau becomes sequestered into insoluble aggregates called neurofibrillary tangles. This phenomenon is believed to have pathological consequences by promoting axonal transport deficits that ultimately lead to synaptic dysfunction and neuronal loss. To identify inhibitors of tau aggregation, a heparin-induced tau fibril formation assay was used that employed a recombinantly expressed fragment of tau, K18 (Q242-E372), bearing a P301L mutation (Gustke et al. 1994; Hong et al. 1998). […] Total fluorescence (555 nm excitation and 632 nm emission) was measured to identify fluorescent or absorbent compounds at this wavelength. Such compounds may be artifacts that interfere with the Alexa 594 Tau fluorescence polarization assay.
Gustke, N., B. Trinczek, et al. (1994). "Domains of tau protein and interactions with microtubules." Biochemistry 33(32): 9511-22.
Hong, M., V. Zhukareva, et al. (1998).
Li, W. and V. M. Lee (2006). "Characterization of two VQIXXK motifs for tau fibrillization in vitro." Biochemistry 45(51): 15692-701.
von Bergen, M., S. Barghorn, et al. (2001). "Mutations of tau protein in frontotemporal dementia promote aggregation of paired helical filaments by enhancing local beta-structure." J Biol Chem 276(51): 48165-74.
NCGC Assay Protocol Summary:
For screening, 2 uL/well human K18 P301L (15 uM unlabeled and 0.24 uM Alexa 594-labeled tau final concentrations) in reagent buffer (100 mM sodium acetate pH 7) was dispensed into black solid 1536-well plates (Grenier) using a solenoid-based dispenser. Following transfer of 23 nL compound or DMSO vehicle by a pin tool, 2 uL/well heparin (20 uM final concentration) in reagent buffer was added and the plate centrifuged 15 s at 1000 RPM. Plates were incubated 6 hr at 37 C and then 1 uL/well ThT (30 uM final concentration) was added. After a 1 hr ambient incubation, the plates were read by an Envision (Perkin Elmer) to monitor Alexa 594 FP (555 nm excitation and 632 nm emission).
Keywords: NIH Roadmap, MLPCN, MLI, MLSMR, NCGC, qHTS, tau, tauopathies, Alzheimer's disease, fibril, neurodegeneration, aggregation
On the % scale 0 is the no-effect control and ±100 the full control effect; potency means the concentration at half of the fitted maximal effect; tags describe the fitted curve by direction and shape or compound fluorescence and quenching.

| SMILES | Potency | activity change, negative = decrease |
| --- | --- | --- |
| CCOC(=O)c1c(NC(=S)Nc2ccccc2C)sc2c1CCC2 | – | -15.1% (inactive) |
| CCN1CCN(CCCNC(=O)c2cnn(-c3ccc(C)cc3C)c2C2CCN(C(=O)OC(C)(C)C)CC2)CC1 | – | -19.1% (inactive) |
| c1cnc(Nc2nc(-c3ccc4ccccc4c3)cs2)nc1 | – | -6.05% (inactive) |
| COc1ccccc1Oc1nc(-c2cccnc2)nc2ccccc12 | – | -19.1% (inactive) |
| Oc1ccc(/C=N/NC2=NCCCCC2)c(O)c1 | – | -10.3% (inactive) |
| COc1ccc(-c2csc(Nc3ccc(O)cc3)n2)cc1 | 11.2 µM [quencher] (active) | – |
| COc1ccccc1CC(=O)Nc1ccc([N+](=O)[O-])cc1OC | – | -24.8% (inactive) |
| COc1ccc(Cl)cc1NC(=O)c1oc(C)nc1C | – | -2.19% (inactive) |
| COc1ccc(NC(=O)c2cnc(Nc3ccc(C)c(Cl)c3)c3ccccc23)cc1OC | – | -13% (inactive) |
| CCN(CCCNC(=O)c1cc2c(=O)n(CC)c3ccccc3c2s1)Cc1ccccc1 | – | -15.7% (inactive) |
| CN1CCN(C2(CNC(=O)COc3ccc(C(C)(C)C)cc3)CCCCC2)CC1 | – | -8.9% (inactive) |
| CCCCCn1c(=O)[nH]c2cc(C(=O)Nc3cc(C)cc(C)c3)ccc2c1=O | – | -1.5% (inactive) |
| Cc1nc(C)c(-c2csc(NCCc3ccccc3)n2)s1 | – | -27.9% (inactive) |
| CC(=O)NCCc1nc2cc(NC(=O)c3ccccc3)ccc2n1C | – | -1.64% (inactive) |
| Cc1cccc(NC(=S)NCc2ccc3[nH]c4c(c3c2)CCCC4)c1 | 14.1 µM [quencher] (active) | – |
| CCN1/C(=C/c2ccc3ccc(C)cc3[n+]2CC)Sc2ccccc21 | – | -15.8% (inactive) |
| Cc1cccc(NC(=O)CSc2ncc(-c3ccccc3)[nH]2)c1C | – | -24.1% (inactive) |
| CC(C)(C)c1ccc(NC(=O)NCc2ccco2)cc1 | – | -22.4% (inactive) |
| O=C(CCN1C(=O)c2ccccc2C1=O)Nc1ccncc1 | – | 8.74% (inactive) |
| Cc1ccc(Nc2ccccc2N)cc1 | – | -26.2% (inactive) |

| SMILES | Potency | activity change, negative = decrease |
| --- | --- | --- |
| COc1ccc(CCNC(=O)c2ccc(CSCc3ccc(C)cc3)o2)cc1OC | – | -12.2% (inactive) |
| COc1ccc(-c2nnc(SCC(=O)Nc3ccc(C(C)C)cc3)nc2-c2ccc(OC)c(OC)c2)cc1OC | – | -20.8% (inactive) |
| CC[C@@H]1Cc2cc(O)ccc2C2=C1c1ccc(O)cc1C[C@H]2CC | 5.01 µM [quencher] (active) and 10 µM [quencher] (active) | – |
| COC(=O)c1ccc(NC(=O)CCc2c(C)nn(-c3ccc(N4CCCC4)nn3)c2C)cc1 | – | -12.2% (inactive) |
| O=C(N/N=C/c1ccc([N+](=O)[O-])o1)c1cccc(S(=O)(=O)N2CCOCC2)c1 | – | -23.1% (inactive) |
| COc1ccc(CCNC(=O)c2nn(C)c3c2CSc2ccccc2-3)cc1OC | 10 µM [quencher] (active) | – |
| COc1ccc(C2Sc3ccccc3NC3=C2C(=O)c2ccccc23)c(OC)c1OC (stereo not given) | 6.31 µM [quencher] (active) | – |
| O=C(COc1ccccc1)NCc1ccc2c(c1)CCN2C(=O)c1ccc(F)cc1 | – | -9.29% (inactive) |
| CCc1ccc(C2C(C(=O)Nc3ccccc3)=C(C)Nc3c(C(=O)Nc4ccc(C)cc4)cnn32)cc1 (stereo not given) | – | -17.3% (inactive) |
| Oc1ccc(CNc2ccccc2O)cc1 | 17.8 µM [quencher] (active) | – |
| Cc1ccccc1C(=O)Nc1nnc(S(=O)(=O)N(C)c2ccc(Cl)cc2)s1 | – | -20% (inactive) |
| CC1(C)CN=C(N2CCN(c3ncnc4sc5c(c34)CCCC5)CC2)S1 | – | 2.38% (inactive) |
| O=C(CC1SC(=Nc2ccccc2)N(Cc2ccccn2)C1=O)Nc1cccc(Cl)c1 (stereo not given) | 10 µM [quencher] (active) | – |
| O=C(CCn1ccc2cc(S(=O)(=O)N3CCCC3)ccc21)NCc1cccc(Cl)c1 | – | -25.8% (inactive) |
| Cc1cc(NC(=O)Nc2ccccc2)n(-c2ccccc2)n1 | – | -4.86% (inactive) |
| O=C(Nc1cccc(Cl)c1)OCc1ccccn1 | – | -16.9% (inactive) |
| Cc1ccc2nc(-c3ccc(O)cc3)c(Nc3ccc4c(c3)OCO4)n2c1 | 17.8 µM [quencher] (active) | – |
| O=C(Nc1ccc(S(=O)(=O)N2CCC(c3nc4ccccc4s3)CC2)cc1)c1ccccc1F | – | 2.89% (inactive) |
| CCOC(=O)c1c(C)[nH]c(CCC(=O)NCCCN2CCN(c3cc(C)ccc3C)CC2)c1C | – | -23.4% (inactive) |
| CCOc1ccccc1Oc1cn[nH]c1-c1ccc(OC)cc1O | 12.6 µM [quencher] (active) | – |

| SMILES | Potency | activity change, negative = decrease |
| --- | --- | --- |
| CCC(=O)Nc1ccc2c(c1)nc(CCN1CCN(C)CC1)n2C | – | 6.79% (inactive) |
| Cn1ccc(NC(=O)Nc2ccc(Cl)cc2)n1 | – | -10.6% (inactive) |
| COc1ccccc1CN1CCC(CNC(=O)c2cnn(-c3ccccc3Cl)c2C2CCN(C(=O)OC(C)(C)C)CC2)CC1 | – | -15.9% (inactive) |
| COc1cc(OC)c(OC)cc1/C=C/c1nc2ccccc2c(=O)n1-c1ccc(Br)c(C)c1 | – | -24.9% (inactive) |
| Nc1cccc(CCc2nc3ccccc3[nH]2)c1 | – | -26.2% (inactive) |
| O=C(N/N=C/c1ccc(OCc2ccccc2)cc1)c1ccc(O)cc1 | – | -29% (inactive) |
| NC(=S)N/N=C/c1ccc([N+](=O)[O-])cc1 | – | -0.488% (inactive) |
| CCOC(=O)c1ccc2c(c1)N(Cc1cccc(OC)c1)C(=O)c1ccccc1S2(=O)=O | – | -24.9% (inactive) |
| COc1ccc(NC(=O)Nc2ccc3nsnc3c2)cc1 | 15.8 µM [quencher] (active) | – |
| CCOc1ccccc1N(CC)C(=O)c1cc2ccc3cccnc3c2[nH]1 | – | -12.8% (inactive) |
| COc1ccc(S(=O)(=O)c2c(Nc3ccc(C)cc3)sc(C(=O)c3ccc(C)cc3)c2N)cc1 | – | -14.6% (inactive) |
| CCOC(=O)c1c(NC(C)=O)c2c3c(sc2n1Cc1c(C)cc(C)cc1C)CCCC3 | – | 1.76% (inactive) |
| CSc1nc(-c2ccccc2Cl)nc2c1Cc1c(CO)cnc(C)c1O2 | – | 2.81% (inactive) |
| CCCCCCC(=O)Nc1nc(C)c(-c2csc(Nc3cccc(OC)c3)n2)s1 | 8.91 µM [quencher] (active) | – |
| CCOC(=O)N1CCN(CCC(=O)Nc2cc(OC)ccc2OC)CC1 | – | 9.73% (inactive) |
| CCOc1cc(CNC(=O)c2sc3ncnc(N(C)C4CCCCC4)c3c2C)ccc1OC | – | -2.89% (inactive) |
| Cc1cc(C)cc(NC(=S)NCCc2c[nH]c3ccccc23)c1 | 15.8 µM [quencher] (active) | – |
| Cc1cc(OCC(=O)NCC2(N(C)C)CCCCC2)cc(C)c1Cl | – | -4.83% (inactive) |
| Cc1cccc(CCNC(=O)c2ccc3c(c2)nc2n3CCC(C)C2)c1 (stereo not given) | – | -12.3% (inactive) |
| CCc1cc2c(cc3c(=O)n(CC(=O)N4CCN(c5cc(Cl)ccc5C)CC4)ncn32)s1 | – | 0.522% (inactive) |
